Measured potencies and affinities stand elsewhere. Records with an inconclusive call do not appear. Activity calls are given as the source filed them. The rule behind the calls is not given here.

The experiment is described as follows: toxicity to human HepG2 hepatoma cells – cell-based, plate reader, dry powder samples, cytotoxicity control, dose response (AID 1159569). The following applies: HepG2 cytotoxicity counterscreen; series mostly up to 50 µM. (A counterscreen serves to expose hits that act by an unwanted route or on another target.)
Turning to `COc1ccc(NC(=O)N2CCCCN3[C@@H](CO)[C@H](c4ccc(C#Cc5ccccn5)cc4)[C@@H]3C2)cc1`, the compound was classed as inactive. As for `COc1ccc2c3c([nH]c2c1)[C@H](CO)NCC31CCN(C(=O)Nc2ccc3c(c2)OCO3)CC1`, the compound was classed as inactive. Regarding `COc1ccc(C#Cc2ccc3c(c2)O[C@H](CN(C)S(=O)(=O)c2ccccc2F)[C@@H](C)CN([C@H](C)CO)S3(=O)=O)cc1`, the outcome was inactive. With `COc1cccc(S(=O)(=O)N(C)C[C@@H]2Oc3ncc(C#Cc4ccc(OC)c(OC)c4)cc3C(=O)N([C@H](C)CO)C[C@@H]2C)c1`, the compound was classed as inactive. Consider `COc1ccc(S(=O)(=O)Nc2cccc3c2O[C@H](CN(C)Cc2ccc(-c4ccccc4)cc2)[C@@H](C)CN([C@H](C)CO)C3=O)cc1`, for which the call was inactive. Consider `Cc1ccc(S(=O)(=O)N(C)C[C@H]2OCc3ccccc3-c3c(n(C)c4ccccc34)C(=O)N([C@@H](C)CO)C[C@@H]2C)cc1`, for which the call was inactive. `COc1cccc(CN2CC3(CCN(Cc4ccccn4)CC3)c3c([nH]c4cc(OC)ccc34)[C@@H]2CO)c1`: the call was inactive. For `O=C(c1cccc(F)c1)N1CC(=O)N2[C@H](C1)[C@@H](c1ccc(-c3cccnc3)cc1)[C@@H]2CO`, the call was inactive. `COc1ccc2c3c(n(C)c2c1)[C@@H](CO)N(C(=O)C1CC1)CC31CN(C(=O)Nc2cccc(F)c2)C1`: the result was inactive.

As for `O=C(NC[C@@H]1CC[C@H]2[C@H](CN2Cc2cc(-c3ccccc3)on2)O1)c1ccc2c(c1)OCO2`, the call was inactive. Turning to `CCCNC(=O)N1[C@H](C#N)[C@H](c2ccc(C#Cc3cccc(F)c3)cc2)[C@H]1CO`, the compound was called inactive.

For the origin of these results see PubChem BioAssay AID1159569 (Broad Institute, 2015).
